# Assay results reported in ChEMBL document CHEMBL3988442, “University of Dundee, Small-Polar-MMV Screening Library” (2021).
# Out of some 38,000 compounds screened, about 1,200 (3.2%) showed an effect of 50% or more. The median lay at about -58%. Shown is part of a subset that was picked to be rich in strong results.
# Test system: Plasmodium falciparum
# Assay: Calibr Malaria Delayed Death Assay SOP
# Type: functional, organism-based
# Design: scale not given: in the data most compounds retested in dose-response had high values
# Details: concentration 4.99e-06 (unit not given; other assays of the set use mol/L)
row,Structure (SMILES),Percent Effect [%]
1,c1cnn(CC2CCN(c3nc(C4CC4)nc4c3CCNCC4)CC2)c1,90.7
2,O=C(O)C(F)(F)F.O=C(O)C(F)(F)F.c1ccc(CN2CCC3(CC2)CN(c2ccccn2)CCO3)nc1,-71.36
3,NC(=O)C1CCN(c2nccc(-c3c[nH]nc3C3CCCCC3)n2)CC1,12.3
4,CC(CNC(=O)c1cc(C2CC2)nc2c1cnn2C)Cn1cccn1 (stereo not given),-106.1
5,CN(C)C(C(=O)N1CC(Oc2ccccc2F)C1)c1ccc(F)cc1 (stereo not given),62.88
6,CCC(=O)NCC(CC)Oc1cccc(F)c1 (stereo not given),-6.3
7,O=C1CC(CNc2cncc(Cl)n2)c2ccccc2N1 (stereo not given),64.58
8,O=C(CCS(=O)(=O)c1ccccc1)NCCCn1cccn1,-18.78
9,CN(C)CCn1ccnc1C1CCCN(c2cc(N)ncn2)C1 (stereo not given),-56.5
10,CCc1nc(CN2CCCN(C(=O)CCCOC)CC2)cs1,-51.29
11,COc1ccc(N2CCC(N3CCOC(C(F)(F)F)C3)CC2)cc1 (stereo not given),-105.9
12,NC(=O)CN(C(=O)c1c[nH]c2ncccc12)C1CCCC1,-54.97
13,CCn1ccnc1CN1CCCC1c1c(C)nn(C)c1OC (stereo not given),-32.78
14,CC(C(=O)Nc1cccc(Cl)c1)N1CCN(Cc2ncc[nH]2)CC1 (stereo not given),12.72
15,CC(C)n1cnnc1C1CCCN(S(=O)(=O)CC2CCCC2)C1 (stereo not given),-66.23
16,COc1ccc(Cl)cc1NC(=O)N1CCc2nc(NC(C)=O)sc2C1,-92.85
17,Cc1nc(C)c(CNCC2CCCn3ccnc32)s1 (stereo not given),-88.04
18,Cc1cccc(N2CCC(N3CCC4(CCCNC4=O)C3)CC2)c1C (stereo not given),41
19,Cl.c1cc(OCc2ccc3c(c2)OCO3)ccc1CNC1CC1,-194.6
20,O=C(CCN1CCCC1c1cccc2c1OCCO2)N1CCCCC1 (stereo not given),72.46
21,Cc1ccc(CN2CCCC3(CCN(Cc4ccoc4)CC3)C2)cc1.O=C(O)C(F)(F)F.O=C(O)C(F)(F)F,79.2
22,CN1CCCCc2c1nc1c(c2N)CCC1.O=C(O)c1cc([N+](=O)[O-])ccc1Cl,64.96
23,Cc1nc(CCNC(=O)C2CC(=O)N(C(C)C)C2)cs1 (stereo not given),-69.29
24,CCC(=O)NC(CC)c1ccccc1C (stereo not given),-70.92
25,COCCn1ccc(=O)c(OCC(=O)Nc2cccc(OC)c2)c1C,-50.47
26,CC(C)S(=O)(=O)CCN1CCc2c(ncn2C2CC2)C1,-95.89
27,Cc1ccc(-c2cn[nH]c2C2CCCN(c3ncccn3)C2)cc1 (stereo not given),-2.919
28,COc1ccc(C2(C(=O)NC3CCc4nccn4C3)CCCC2)cc1 (stereo not given),46.07
29,CN(Cc1cccc(F)c1)C1CCN(CCc2ccccn2)CC1,-78.69
30,CCn1nc(C)c2nc(C(C)C)nc(N3CCC(O)CC3)c21,-68.6
